The list is not random: actives were taken first. Their share in the collection is about 1.8%.
PriA SSB inh: blocks PriA binding to SSB C-terminal tail | AlphaScreen SSBct-PriA binding, biotinylated peptide | inhibition, % at 33 µM | 430,000 tested, 0.6% active | AID 1272365; in the data active = inhibition mostly above about 37%, no sharp cut-off; inactive = mostly below about 20%
Mtb hypoxia rep: inhibitors of hypoxia-regulated fluorescent reporter in Mycobacterium tuberculosis. 300,000 tested, 0.1% active. fluorescence inhibition, % (concentration not given with the values). M. tuberculosis hypoxia-regulated fluorescent reporter, fluorescence; in the data active = fluorescence inhibition mostly above about 23%, no sharp cut-off; inactive = mostly below about 17%
PfHsp40 rescue: restores yeast growth despite PfHsp40 toxicity | S. cerevisiae expressing PfHsp40, growth rescue, ATP luminescence | growth rescue, % at 12.5 µM | 340,000 tested, 0.68% active | AID 504582; in the data active = growth rescue above about 28%, passing the limit was not always enough;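 also: yeast W303a lacking pdr1 and pdr3 grown in galactose medium; growth measured after three days at 30 °C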
Sa RN4220 lethal: kills Staphylococcus aureus RN4220 | AID 1259311 | 330,000 tested, 0.33% active | inhibition, % (test concentration not listed) | S. aureus RN4220 growth, OD600, 16 h; in the data active = inhibition above about 85%
DUSP3 inh: inhibitors of human VHR1 phosphatase (DUSP3) | 290,000 tested, 0.52% active | recombinant VHR phosphatase, pNPP absorbance | inhibition, % at 13.3 µM | P51452; in the data active = inhibition above about 50%
Target sequence (P51452 whole entry, looked up): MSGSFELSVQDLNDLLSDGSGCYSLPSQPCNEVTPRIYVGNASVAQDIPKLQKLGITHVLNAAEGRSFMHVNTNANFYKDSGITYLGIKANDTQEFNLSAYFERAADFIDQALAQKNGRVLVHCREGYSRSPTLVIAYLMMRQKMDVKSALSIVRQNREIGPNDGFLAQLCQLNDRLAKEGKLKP
ugtP null kill: compounds lethal to S. aureus RN4220 ugtP deletion mutant | OD600 growth, 16 h | growth inhibition, % (test concentration not listed) | 330,000 tested, 0.54% active | AID 1259309; in the data active = growth inhibition above about 68%
Each line names hits and unclear results; the compound was inactive in the other large screens.

CCCCN(CC)CCNC(=O)c1ccc2c(Cl)c3c(nc2c1)CCC3	DUSP3 inh 57
O=C(CSc1ccc(F)cc1)NC1CCN(c2ccc(C(F)(F)F)cn2)C1 (configuration not stated)	none (no result: Mtb hypoxia rep, PfHsp40 rescue, Sa RN4220 lethal, DUSP3 inh, ugtP null kill)
O=C(NN=Cc1coc2ccccc2c1=O)c1ccccc1Br	none (no result: PfHsp40 rescue, DUSP3 inh)
COc1cccc(C(=O)NCCn2ncc3c(=O)n(Cc4ccc(Cl)cc4)cnc32)c1	none (no result: Mtb hypoxia rep, PfHsp40 rescue, Sa RN4220 lethal, DUSP3 inh, ugtP null kill)
Cc1ccc(-c2csc3nc[nH]c(=S)c23)cc1C	PriA SSB inh 48
COc1ccc(-n2cnc3cc(NS(=O)(=O)c4ccc(C)cc4)ccc32)cc1	none (no result: PriA SSB inh, Mtb hypoxia rep, Sa RN4220 lethal, ugtP null kill)
Clc1ccccc1C(c1ccccc1)(c1ccccc1)n1ccnc1	PfHsp40 rescue 173
COc1ccc(Cl)c2sc(N(CCN(C)C)C(=O)c3ccc4c(c3)OCCO4)nc12	none (no result: DUSP3 inh)
CC(C)CCNC(=O)c1onc(CSc2ccc(F)c(F)c2)c1C(=O)NCCC(C)C	PfHsp40 rescue 37
O=S(=O)(CCOc1ccccc1)N1CCN(c2ncccn2)CC1	none (no result: Mtb hypoxia rep, PfHsp40 rescue, Sa RN4220 lethal, DUSP3 inh, ugtP null kill)
CCN(CC)CCCNC(=O)c1ccc2c(Cl)c3c(nc2c1)CCCC3	none
CCN1CCN(Cc2ccc(NC(=O)c3cc(NC(=O)c4cncc(-c5cccs5)c4)cc(OC)c3)cc2C(F)(F)F)CC1	PriA SSB inh 42 (no result: Mtb hypoxia rep, PfHsp40 rescue, Sa RN4220 lethal, ugtP null kill)
Cc1cc(C)c2c(=O)n(CC(=O)Nc3ccc(Cl)cc3)sc2n1	PfHsp40 rescue inconclusive
CC(=NNC(=O)C1CCCN(S(=O)(=O)c2ccccc2)C1)c1cccnc1 (configuration not stated)	none (no result: PfHsp40 rescue, DUSP3 inh)
O=C(Nc1cc(=O)[nH]c(=O)[nH]1)C(c1ccccc1)c1ccccc1	none (no result: Mtb hypoxia rep, PfHsp40 rescue, Sa RN4220 lethal, DUSP3 inh, ugtP null kill)
COCCN1C(=O)C(CC(=O)Nc2ccc(C(C)=O)cc2)SC1=Nc1ccccc1 (configuration not stated)	DUSP3 inh 57.4
COc1ccccc1N(C)S(=O)(=O)c1ccc(Cl)c(C(=O)NNC(=O)c2ccccc2O)c1	PfHsp40 rescue 218
CS(=O)(=O)c1ccc2nc(NC(=O)c3ccc(NS(=O)(=O)c4ccc(F)c(F)c4)cc3)sc2c1	none
CCCCOc1ccc(CN2CCCCC2)cc1	none
Cc1cc(NC(=S)Nc2ccc(C)c(Cl)c2)n[nH]1	PfHsp40 rescue 57
O=C(c1cc2ccccc2o1)N1CCN(c2ccccc2Cl)CC1	PfHsp40 rescue 186.8
O=C(Nn1cnc2c(cnn2-c2cccc(Cl)c2)c1=O)c1c(F)cccc1Cl	none (no result: Mtb hypoxia rep, PfHsp40 rescue, Sa RN4220 lethal, DUSP3 inh, ugtP null kill)
CC(C)(C)OC(=O)C[C@@H]1C/C=C/C[C@@H](CC(=O)N[C@H](CO)Cc2ccccc2)C(=O)N2CCC[C@H]2COC1=O	none (no result: Mtb hypoxia rep, PfHsp40 rescue, Sa RN4220 lethal, DUSP3 inh, ugtP null kill)
COc1ccc(CCNC(=O)Cn2c(=O)n(CCCC(=O)NCc3ccco3)c(=O)c3ccccc32)cc1OC	none (no result: Mtb hypoxia rep, PfHsp40 rescue, Sa RN4220 lethal, DUSP3 inh, ugtP null kill)
Clc1ccc(CSc2ncn(-c3ccccc3)n2)cc1	none
O=S(=O)(N(Cc1ccccc1)C(CO)Cc1ccccc1)N(Cc1ccccc1)C(CO)Cc1ccccc1 (configuration not stated)	none (no result: PriA SSB inh, PfHsp40 rescue, DUSP3 inh)
CC(C)(C)c1ccc(S(=O)(=O)N=C2C=C(NS(=O)(=O)c3ccccc3)C(=O)c3ccccc32)cc1	none (no result: Mtb hypoxia rep, PfHsp40 rescue, Sa RN4220 lethal, DUSP3 inh, ugtP null kill)
CCC(C)c1ccc(NC(=S)NCc2ccccc2OC)cc1 (configuration not stated)	PfHsp40 rescue 84
CCCCn1c(NS(=O)(=O)c2ccc(F)cc2)c(S(=O)(=O)c2ccc(C)cc2)c2nc3ccccc3nc21	PriA SSB inh 56 (no result: Mtb hypoxia rep, PfHsp40 rescue, Sa RN4220 lethal, DUSP3 inh, ugtP null kill)
CCc1cccc(C)c1NC(=S)NCCc1c(C)[nH]c2ccc(C)cc12	PriA SSB inh 39.8
CC(O)=c1cnc2nc3ccccc3n2c1=O	none (no result: Mtb hypoxia rep, PfHsp40 rescue, Sa RN4220 lethal, DUSP3 inh, ugtP null kill)
CC(C)(C)NC(=O)CN(C(=O)CCC(=O)Nc1nccs1)c1ccc(F)c(Cl)c1	DUSP3 inh 53
O=C(CCc1ccccc1)Nc1nnc(SCc2ccc([N+](=O)[O-])cc2)s1	none (no result: Mtb hypoxia rep, PfHsp40 rescue, Sa RN4220 lethal, DUSP3 inh, ugtP null kill)
O=C(CCS(=O)(=O)c1ccccc1)Nc1ccsc1-c1nc(C2CC2)no1	none (no result: Mtb hypoxia rep, PfHsp40 rescue, Sa RN4220 lethal, DUSP3 inh, ugtP null kill)
Cc1ccc(N2CCN(S(=O)(=O)c3ccc(Cl)c(C)c3)CC2)c(C)c1	none (no result: Mtb hypoxia rep, PfHsp40 rescue, Sa RN4220 lethal, DUSP3 inh, ugtP null kill)
COc1ccc(N(C)S(=O)(=O)c2ccc(Cl)c(C(=O)NNC(=O)c3ccccc3O)c2)cc1	PfHsp40 rescue 248 (no result: DUSP3 inh)
O=C(Cl)c1cc(Cl)ccn1	PriA SSB inh 83 (no result: Mtb hypoxia rep, PfHsp40 rescue, Sa RN4220 lethal, DUSP3 inh, ugtP null kill)
CCc1ccccc1N1C(=O)CC(N2CCc3ccccc32)C1=O (configuration not stated)	PfHsp40 rescue 69
COc1ccc(-n2sc3c(c2=S)-c2cc(OC)ccc2NC3(C)C)cc1	ugtP null kill 84 (no result: Mtb hypoxia rep)
